In assay [1] the target is T1, Ephrin type-A receptor 3 (Homo sapiens) (UniProt P29320).
T1 sequence (whole entry): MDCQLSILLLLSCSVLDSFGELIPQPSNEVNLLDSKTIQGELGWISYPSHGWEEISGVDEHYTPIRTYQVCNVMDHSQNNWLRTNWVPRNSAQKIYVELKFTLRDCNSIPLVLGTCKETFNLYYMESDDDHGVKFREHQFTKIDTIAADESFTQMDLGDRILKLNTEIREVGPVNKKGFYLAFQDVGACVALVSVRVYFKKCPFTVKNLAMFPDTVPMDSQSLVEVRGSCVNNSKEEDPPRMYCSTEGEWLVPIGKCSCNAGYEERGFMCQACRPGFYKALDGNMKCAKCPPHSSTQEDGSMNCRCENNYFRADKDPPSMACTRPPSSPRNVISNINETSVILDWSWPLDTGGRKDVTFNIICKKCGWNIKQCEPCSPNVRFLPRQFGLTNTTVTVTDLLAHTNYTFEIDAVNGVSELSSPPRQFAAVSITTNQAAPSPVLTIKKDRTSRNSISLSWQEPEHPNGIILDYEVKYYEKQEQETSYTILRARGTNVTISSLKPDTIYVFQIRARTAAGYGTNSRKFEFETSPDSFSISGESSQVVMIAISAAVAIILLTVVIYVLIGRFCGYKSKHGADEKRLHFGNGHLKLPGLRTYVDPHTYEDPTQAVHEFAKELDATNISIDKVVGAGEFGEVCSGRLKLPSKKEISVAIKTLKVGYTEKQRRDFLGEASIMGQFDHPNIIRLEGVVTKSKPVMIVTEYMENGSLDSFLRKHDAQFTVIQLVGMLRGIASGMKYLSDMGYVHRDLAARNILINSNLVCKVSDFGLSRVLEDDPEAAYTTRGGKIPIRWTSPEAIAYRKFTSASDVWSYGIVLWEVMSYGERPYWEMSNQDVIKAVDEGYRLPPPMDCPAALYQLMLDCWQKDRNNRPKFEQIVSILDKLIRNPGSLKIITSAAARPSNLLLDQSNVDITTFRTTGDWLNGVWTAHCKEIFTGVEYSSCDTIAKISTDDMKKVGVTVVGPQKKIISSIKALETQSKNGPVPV
To be noted: at 10 µM.

Assay [2] has as its target Ephrin type-A receptor 4 (Homo sapiens) (UniProt P54764). Conditions: at 1 µM.
The target is the same in assay [3]. Conditions: at 10 µM.
Assay [4] has as its target Ephrin type-A receptor 5 (Homo sapiens) (UniProt P54756). Conditions: at 1 µM.
The target is the same in assay [5]. Conditions: at 10 µM.
The target in assay [6] is Ephrin type-A receptor 7 (Homo sapiens) (UniProt Q15375). Conditions: at 1 µM.
Ephrin type-A receptor 7 (Homo sapiens), sequence (Q15375 28-998 limits assumed): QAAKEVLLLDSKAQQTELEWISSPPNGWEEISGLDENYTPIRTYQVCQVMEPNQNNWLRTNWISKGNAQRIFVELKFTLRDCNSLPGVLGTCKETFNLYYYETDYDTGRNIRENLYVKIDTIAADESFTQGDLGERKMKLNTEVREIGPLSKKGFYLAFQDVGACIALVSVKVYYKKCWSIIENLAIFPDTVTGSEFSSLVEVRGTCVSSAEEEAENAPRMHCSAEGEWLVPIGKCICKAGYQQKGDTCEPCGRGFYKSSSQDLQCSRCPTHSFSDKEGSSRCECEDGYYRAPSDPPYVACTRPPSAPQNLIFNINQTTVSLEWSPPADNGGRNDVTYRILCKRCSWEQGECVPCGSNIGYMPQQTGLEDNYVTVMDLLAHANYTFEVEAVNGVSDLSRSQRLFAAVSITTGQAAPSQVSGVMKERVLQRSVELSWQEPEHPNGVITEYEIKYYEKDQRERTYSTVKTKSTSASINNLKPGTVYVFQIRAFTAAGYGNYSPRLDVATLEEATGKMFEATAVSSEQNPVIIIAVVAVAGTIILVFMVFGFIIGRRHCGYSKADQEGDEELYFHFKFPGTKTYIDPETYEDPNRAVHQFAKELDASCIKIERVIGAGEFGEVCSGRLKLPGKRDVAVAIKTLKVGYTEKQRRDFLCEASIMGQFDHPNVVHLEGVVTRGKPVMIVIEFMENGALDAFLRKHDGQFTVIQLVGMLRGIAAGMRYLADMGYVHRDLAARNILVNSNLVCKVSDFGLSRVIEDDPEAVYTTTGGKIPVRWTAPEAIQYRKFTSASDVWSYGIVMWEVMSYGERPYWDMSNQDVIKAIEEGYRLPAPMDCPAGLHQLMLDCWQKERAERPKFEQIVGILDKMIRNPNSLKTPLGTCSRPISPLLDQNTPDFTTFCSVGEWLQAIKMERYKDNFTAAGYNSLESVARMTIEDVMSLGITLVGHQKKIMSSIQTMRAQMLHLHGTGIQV
Assay [7] has the same target. Conditions: at 10 µM.
The target of assay [8] is T2, Ephrin type-A receptor 8 (Homo sapiens) (UniProt P29322).
T2 sequence (whole entry): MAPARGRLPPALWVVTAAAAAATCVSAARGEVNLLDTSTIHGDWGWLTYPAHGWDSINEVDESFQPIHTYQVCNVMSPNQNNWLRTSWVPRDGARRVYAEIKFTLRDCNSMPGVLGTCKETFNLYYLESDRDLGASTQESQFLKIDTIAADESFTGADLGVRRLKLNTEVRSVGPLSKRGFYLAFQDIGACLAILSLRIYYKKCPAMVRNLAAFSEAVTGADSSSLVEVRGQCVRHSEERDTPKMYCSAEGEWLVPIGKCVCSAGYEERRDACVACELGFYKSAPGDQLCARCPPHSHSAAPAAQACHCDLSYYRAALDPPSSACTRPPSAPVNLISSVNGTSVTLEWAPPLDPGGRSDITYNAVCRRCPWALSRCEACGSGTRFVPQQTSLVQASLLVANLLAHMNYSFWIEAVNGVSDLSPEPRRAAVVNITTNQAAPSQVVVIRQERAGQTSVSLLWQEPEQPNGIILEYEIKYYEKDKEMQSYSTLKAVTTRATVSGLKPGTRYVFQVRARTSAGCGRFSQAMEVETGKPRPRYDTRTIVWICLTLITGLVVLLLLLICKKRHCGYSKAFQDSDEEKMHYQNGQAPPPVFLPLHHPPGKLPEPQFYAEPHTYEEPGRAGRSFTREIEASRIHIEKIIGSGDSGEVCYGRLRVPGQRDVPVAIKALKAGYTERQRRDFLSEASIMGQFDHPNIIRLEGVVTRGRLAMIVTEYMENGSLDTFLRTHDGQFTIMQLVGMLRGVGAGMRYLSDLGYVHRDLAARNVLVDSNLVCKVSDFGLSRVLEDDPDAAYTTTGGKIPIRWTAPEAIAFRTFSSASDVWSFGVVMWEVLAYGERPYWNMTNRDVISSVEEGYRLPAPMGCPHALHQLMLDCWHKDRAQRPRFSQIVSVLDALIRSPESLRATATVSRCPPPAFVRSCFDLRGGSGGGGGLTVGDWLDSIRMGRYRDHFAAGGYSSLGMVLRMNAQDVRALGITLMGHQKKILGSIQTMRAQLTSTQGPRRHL
Conditions: at 1 µM.

The target of assay [9] is T2, Ephrin type-A receptor 8 (Homo sapiens). Conditions: at 10 µM.
The target in assay [10] is T3, Ephrin type-B receptor 1 (Homo sapiens) (UniProt P54762).
T3 sequence (whole entry): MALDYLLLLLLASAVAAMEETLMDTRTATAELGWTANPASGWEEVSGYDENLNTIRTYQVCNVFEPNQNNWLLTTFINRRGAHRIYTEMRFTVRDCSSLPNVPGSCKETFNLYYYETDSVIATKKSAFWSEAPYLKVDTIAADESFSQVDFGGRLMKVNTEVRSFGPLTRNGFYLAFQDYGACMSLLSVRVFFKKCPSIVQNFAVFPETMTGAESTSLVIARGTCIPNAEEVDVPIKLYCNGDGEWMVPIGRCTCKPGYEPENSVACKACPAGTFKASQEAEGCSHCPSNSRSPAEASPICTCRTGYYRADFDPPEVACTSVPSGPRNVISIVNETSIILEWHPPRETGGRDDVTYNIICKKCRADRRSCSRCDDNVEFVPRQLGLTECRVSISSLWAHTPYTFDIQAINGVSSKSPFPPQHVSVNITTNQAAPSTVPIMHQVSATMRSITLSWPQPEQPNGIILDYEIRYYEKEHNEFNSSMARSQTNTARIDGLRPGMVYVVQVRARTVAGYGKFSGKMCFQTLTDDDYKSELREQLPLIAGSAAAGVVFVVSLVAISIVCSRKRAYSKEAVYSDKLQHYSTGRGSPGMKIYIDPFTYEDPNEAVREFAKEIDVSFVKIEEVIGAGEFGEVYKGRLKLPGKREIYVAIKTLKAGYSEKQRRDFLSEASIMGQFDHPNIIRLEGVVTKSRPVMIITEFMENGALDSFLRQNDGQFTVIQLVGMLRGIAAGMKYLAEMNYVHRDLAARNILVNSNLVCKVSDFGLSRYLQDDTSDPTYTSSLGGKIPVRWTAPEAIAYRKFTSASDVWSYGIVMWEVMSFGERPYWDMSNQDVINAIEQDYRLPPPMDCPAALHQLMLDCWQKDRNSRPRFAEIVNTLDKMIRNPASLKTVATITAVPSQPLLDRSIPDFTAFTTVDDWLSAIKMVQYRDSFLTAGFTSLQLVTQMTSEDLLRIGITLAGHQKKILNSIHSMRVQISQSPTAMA
To be noted: at 1 µM.

Ephrin type-A receptor 5 (Homo sapiens), sequence (P54756 whole entry): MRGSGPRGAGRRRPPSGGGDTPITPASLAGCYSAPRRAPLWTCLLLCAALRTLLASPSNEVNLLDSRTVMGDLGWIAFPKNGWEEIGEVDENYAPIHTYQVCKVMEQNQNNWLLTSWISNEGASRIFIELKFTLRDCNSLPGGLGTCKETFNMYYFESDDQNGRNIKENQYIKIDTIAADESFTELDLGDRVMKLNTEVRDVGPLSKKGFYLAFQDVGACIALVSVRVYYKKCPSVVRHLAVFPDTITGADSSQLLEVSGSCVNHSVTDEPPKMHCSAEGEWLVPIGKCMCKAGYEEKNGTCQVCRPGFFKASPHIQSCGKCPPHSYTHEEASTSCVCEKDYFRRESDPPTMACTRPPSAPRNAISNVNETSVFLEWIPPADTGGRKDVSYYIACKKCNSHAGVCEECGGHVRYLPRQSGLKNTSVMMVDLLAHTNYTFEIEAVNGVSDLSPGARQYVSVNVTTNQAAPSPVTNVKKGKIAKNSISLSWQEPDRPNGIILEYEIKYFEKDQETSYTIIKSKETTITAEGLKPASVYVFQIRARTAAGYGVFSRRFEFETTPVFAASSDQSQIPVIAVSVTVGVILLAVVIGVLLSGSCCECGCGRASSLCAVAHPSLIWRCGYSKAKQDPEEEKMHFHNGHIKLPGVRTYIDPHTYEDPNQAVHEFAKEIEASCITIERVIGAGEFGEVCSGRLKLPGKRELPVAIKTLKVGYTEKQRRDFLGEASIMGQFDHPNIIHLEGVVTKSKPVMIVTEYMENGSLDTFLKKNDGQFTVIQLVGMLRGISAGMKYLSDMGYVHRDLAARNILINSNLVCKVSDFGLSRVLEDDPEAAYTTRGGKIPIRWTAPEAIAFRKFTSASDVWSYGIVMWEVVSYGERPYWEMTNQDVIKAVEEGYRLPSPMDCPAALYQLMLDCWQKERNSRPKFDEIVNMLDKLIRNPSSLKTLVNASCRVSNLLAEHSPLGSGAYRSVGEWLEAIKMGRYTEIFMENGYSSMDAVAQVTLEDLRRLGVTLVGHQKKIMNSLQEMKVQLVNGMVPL
Ephrin type-A receptor 4 (Homo sapiens), sequence (P54764 whole entry): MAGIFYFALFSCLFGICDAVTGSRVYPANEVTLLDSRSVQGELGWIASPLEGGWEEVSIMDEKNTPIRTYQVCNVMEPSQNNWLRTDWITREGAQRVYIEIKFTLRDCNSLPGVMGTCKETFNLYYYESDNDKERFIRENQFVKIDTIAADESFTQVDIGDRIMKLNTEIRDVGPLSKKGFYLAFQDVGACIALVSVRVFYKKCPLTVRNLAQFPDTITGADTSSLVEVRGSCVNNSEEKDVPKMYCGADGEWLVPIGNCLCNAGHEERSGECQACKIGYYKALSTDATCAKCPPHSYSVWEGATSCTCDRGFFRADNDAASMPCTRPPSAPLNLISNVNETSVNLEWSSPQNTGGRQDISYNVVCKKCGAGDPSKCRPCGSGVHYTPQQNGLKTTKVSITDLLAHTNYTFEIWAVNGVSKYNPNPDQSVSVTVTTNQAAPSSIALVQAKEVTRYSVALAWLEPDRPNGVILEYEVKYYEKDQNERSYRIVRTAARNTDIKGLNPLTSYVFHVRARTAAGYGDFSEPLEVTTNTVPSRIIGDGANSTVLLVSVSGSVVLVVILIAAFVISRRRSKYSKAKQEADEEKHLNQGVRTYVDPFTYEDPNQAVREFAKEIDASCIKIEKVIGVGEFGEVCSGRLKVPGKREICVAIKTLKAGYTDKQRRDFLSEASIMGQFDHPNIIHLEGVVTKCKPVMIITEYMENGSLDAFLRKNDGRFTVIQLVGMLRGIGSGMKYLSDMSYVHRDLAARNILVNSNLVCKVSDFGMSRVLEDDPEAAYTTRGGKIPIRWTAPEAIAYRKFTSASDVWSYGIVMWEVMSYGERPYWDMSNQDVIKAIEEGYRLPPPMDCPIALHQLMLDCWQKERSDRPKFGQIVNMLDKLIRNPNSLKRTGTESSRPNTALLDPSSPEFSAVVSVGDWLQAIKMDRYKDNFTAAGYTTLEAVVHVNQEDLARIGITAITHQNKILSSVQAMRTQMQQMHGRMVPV

The term residual activity denotes the signal under treatment as a percentage of the control signal. Consider `CC#CC(=O)Nc1cc2c(Nc3ccc(F)c(Cl)c3)ncnc2cn1`, for which the residual activity came out at 92% in assay [1]; 118% in assay [2]; 91% in assay [3]; 102% in assay [4]; 97% in assay [5]; 96% in [6]. The residual activity in assay [7] stood at 91%; in assay [8], 104%; in [9] it was 93%; in [10], 96%.

The record behind these values is ChEMBL document CHEMBL2218924, “A broad activity screen in support of a chemogenomic map for kinase signalling research and drug discovery” (Biochem J, 2013).
